UHRF1 binding: blocks human UHRF1 binding to methylated DNA | Q96T88 | UHRF1 binding to methylated oligo, TR-FRET | inhibition, % at 4.4 µM | 370,000 tested, 0.75% active; in the data active means inhibition above about 21%;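 further: UHRF1 SRA domain binding a hemimethylated CpG hairpin DNA probe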
LEDGF integ inh: blocks HIV-1 LEDGF/p75-dependent DNA integration. inhibition, % at 3.7 µM. 370,000 tested, 0.64% active. TR-FRET IN-LEDGF/p75 DNA integration, Eu/Cy5. AID 743269;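 active means inhibition above the screen-wide mean plus 3 SD, cut at about 13% in these data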;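 further: signal is the Cy5 over europium emission ratio at 671 and 618 nm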
MBD2 inh: blocks human MBD2 binding to methylated DNA. Q9UBB5. TR-FRET, MBD2 binding to methylated oligonucleotide. inhibition, % at 4.4 µM. 370,000 tested, 0.31% active; in the data active means inhibition above about 13%
PLCb3 inh: inhibitors of human phospholipase C beta3; 370,000 tested, 0.18% active; inhibition, % at 12.2 µM; Q01970; Purified PLC-beta3, fluorogenic substrate, fluorescence; in the data active means inhibition above about 11%
PLCg1 inh: blocks human PLC-gamma1 enzyme activity; P19174; purified PLC-gamma1, fluorogenic substrate, fluorescence; inhibition, % at 12.2 µM; 370,000 tested, 0.84% active; AID 720700; in the data active means inhibition above about 9.5%
IN multimer up: counter-screen for LEDGF/p75 integration inhibitors: HIV-1 integrase multimerization activators | shares compounds with LEDGF integ inh | TR-FRET HIV-1 integrase multimerization, biochemical | activation, % at 7.7 µM | 2,000 tested, 17% active | AID 1053131; in the data active means activation above about 8.9%
TR-FRET interf: optically interferes with TR-FRET readout in LEDGF counter-screen | 2,000 tested, under 10 active | inhibition, % at 7.7 µM | shares compounds with LEDGF integ inh | AID 1053135 | TR-FRET optical interference counterscreen, HIV-1 IN multimerization;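 active means inhibition above the mean over all tested compounds plus 3 SD, which no compound reached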
IN-LEDGF confirm: confirmation of HIV-1 LEDGF/p75-dependent integration inhibitors. shares compounds with LEDGF integ inh. TR-FRET LEDGF/p75-dependent HIV-1 integration, biochemical. inhibition, % at 3.7 µM. 2,000 tested, 36% active; in the data active means inhibition above about 14%
Numbers stand for hits; i = inactive; nt = not tested or not shown. This is a sample that favours compounds with a hit; in the whole collection about 2.3% have one here.

SMILES	UHRF1 binding	LEDGF integ inh	MBD2 inh	PLCb3 inh	PLCg1 inh	IN multimer up	TR-FRET interf	IN-LEDGF confirm
CCCCCCCCN1C(=O)N2Cc3cc(F)ccc3C2CS1(=O)=O (centres undefined)	i	i	i	i	i	nt	nt	nt
Oc1ccc(NCc2cccc(OCc3ccc(F)cc3)c2)cc1	i	13.9	i	i	i	i	i	26.3
CCN(CC)C(=O)CC[C@H]1CC[C@]2(CCCN(C(=O)c3ccccc3)C2)O1	i	i	i	i	i	nt	nt	nt
O=C1/C(=C\c2ccco2)SC(=S)N1C1CCS(=O)(=O)C1 (centres undefined)	53.5	40.0	i	i	i	i	i	48.0
COc1ccc(-c2csc(N(CC3CCCO3)C(=O)c3ccccc3)n2)cc1 (centres undefined)	i	i	i	i	i	nt	nt	nt
CC(C)C(=O)Nc1c(-c2cccc(Cl)c2)c(=O)c2ccccc2n1C	i	i	i	i	i	nt	nt	nt
CCC(=O)Nc1cccc(-c2nnc(SCC(=O)c3ccccc3)n2C)c1	i	i	i	i	i	nt	nt	nt
O=C(c1cncnc1)N1CCC(n2nnc3ncccc32)CC1	i	i	i	i	i	nt	nt	nt
Cc1ccsc1/C=C/C1=Cc2c(sc(NC(=O)CSc3n[nH]c(N)n3)c2C#N)C(C)(C)C1	i	18	i	i	i	i	i	39
COc1ccc(OC)c(NC(=O)CN2c3cccc4cccc(c34)S2(=O)=O)c1	i	i	i	i	i	nt	nt	nt
CC(C)N(Cc1cn(Cc2ccccc2)nn1)S(=O)(=O)c1ccc(F)cc1Br	i	i	i	i	i	nt	nt	nt
O=C(CSc1ncccn1)Nc1ncc(C(F)(F)F)cc1Cl	i	81.6	i	i	i	i	i	i
Cc1ccc2c(c1)N(CCCC(=O)NCc1cccs1)C(=O)CO2	i	i	i	i	i	nt	nt	nt
CC(=O)N1CCN(c2ccc(NCc3ccco3)cc2)CC1	i	21	i	i	i	i	i	i
CCc1ccccc1-n1c(SCC(=O)NC)nnc1-c1cccnc1	i	22.2	i	i	i	i	i	i
CC(=O)N1CCOCC1c1cc(C(=O)Nc2ccccc2)no1 (centres undefined)	i	i	i	i	i	nt	nt	nt
Cc1ccc(NC(=O)N2CCC(c3nc4ccc(Cl)cc4[nH]3)CC2)cc1F	i	i	i	i	i	nt	nt	nt
O=C(O)/C=C/C(=O)N1Cc2cc3ccccc3nc2C1	i	19	i	i	i	i	i	i
O=C1C=C(c2cccs2)C[C@H](c2ccccc2)[C@H]1n1nnc([N+](=O)[O-])n1	i	14	i	i	i	i	i	18
O=c1/c(=C/c2ccco2)sc2n1CN(c1cccc(Br)c1)CN=2	i	i	i	i	i	nt	nt	nt
COC(=O)C[C@H]1CC[C@@H]2[C@@H](COc3ccc(NC(=O)c4ccccc4)cc3C(=O)N2C)O1	i	i	i	i	i	nt	nt	nt
Cc1cc(C(=O)COc2cccnc2[N+](=O)[O-])c(C)n1Cc1cccs1	i	13.7	i	i	i	i	i	i
CN(C)S(=O)(=O)N1CCC(CO)(Cc2cccc(C(F)(F)F)c2)CC1	i	32	i	i	i	i	i	i
O=C(COC(=O)c1c2c(nc3ccccc13)/C(=C\c1ccco1)CC2)NC1CCCC1	i	28.2	i	i	i	33.7	i	49.8
C=CCN(C(=O)[C@@H](C)[C@@H](O)c1ccc2ccccc2c1)c1ccccc1	i	i	i	i	i	nt	nt	nt
SMILES	UHRF1 binding	LEDGF integ inh	MBD2 inh	PLCb3 inh	PLCg1 inh	IN multimer up	TR-FRET interf	IN-LEDGF confirm
CC(NS(=O)(=O)c1ccc(Br)cc1F)[C@H](O)c1ccccc1 (some centres undefined)	i	15	i	i	i	i	i	i
OC(Cc1cccnc1)(c1ccccc1)c1ccccc1	i	i	i	i	i	nt	nt	nt
CC1Cc2ccccc2N1C(=O)c1ccc(F)c(S(=O)(=O)N2CCOCC2)c1 (centres undefined)	i	26	i	i	i	i	i	i
COc1cccc(=O)c2c(C)n(CC(=O)c3ccccc3)c(C)c12	i	51.1	i	i	i	i	i	i
CC1=C(C(=O)N(C)C)CC(CC(=O)NC(c2ccccc2)c2ccccc2)C(=O)N1Cc1ccc(C(C)(C)C)cc1 (centres undefined)	i	i	i	i	i	nt	nt	nt
CC1CCCC(C)N1/N=C/c1ccc(O)c(O)c1 (centres undefined)	i	20	i	i	i	22	i	53
NC[C@H](O)c1ccc(O)c(O)c1	i	15	i	i	i	i	i	i
CCOC(=O)/C=C/C(=O)OCC(=O)Nc1cccc(Cl)c1Cl	i	i	i	i	i	nt	nt	nt
CC(C)C[C@@H]1COc2cc(Br)ccc2S(=O)(=O)N1Cc1cn(CCC2OCCO2)nn1	i	i	i	i	i	nt	nt	nt
Cc1cccc(NC(=O)c2ccccc2SCc2ccc(F)cc2)n1	i	53	i	i	i	i	i	i
Cn1nnc(NC(=O)c2ccc([N+](=O)[O-])cc2Cl)n1	i	51.3	i	i	i	i	i	i
O=S1(=O)C=CCN1Cc1cn(Cc2cccc(Cl)c2)nn1	i	i	i	i	i	nt	nt	nt
CC(C)n1c(SCC(=O)Nc2ccccc2)nc2c1c(=O)[nH]c(=O)n2C	i	i	i	i	i	nt	nt	nt
COCCCC1CCN(C(=O)C2CCC(=O)N(CCCc3ccccc3)C2)CC1 (centres undefined)	i	19.7	i	i	i	i	i	i
OC1(Cc2ccccc2)CCN(c2ncnc3sccc23)CC1	i	i	i	i	i	nt	nt	nt
CCOc1ccc(NC(=O)/C=C/c2ccccc2)c([N+](=O)[O-])c1	i	i	i	i	i	nt	nt	nt
CN(C)CCn1nnnc1SCC1=C(C(=O)O)N2C(=O)[C@@H](NC(=O)Cc3csc(N)n3)[C@H]2SC1	39	24	i	i	i	i	i	19
N#CC1=C(N)n2c(s/c(=C\c3cccs3)c2=O)=C(C#N)C1c1cccs1 (centres undefined)	i	i	i	i	i	nt	nt	nt
Nc1n[nH]c(CCCO)n1	i	24.6	i	i	i	i	i	i
N=C1c2ccccc2CN1NC(=O)c1cccc(S(=O)(=O)N2CCCC2)c1	i	89.1	i	i	i	i	i	i
COC(=O)C1=C(C)N(Cc2cccc(C(F)(F)F)c2)C(=NCC2CC2)NC1c1cccc(F)c1 (centres undefined)	i	i	i	i	i	nt	nt	nt
O=C(CSc1nnc(-c2cnccn2)n1-c1ccccc1)Nc1ccc2c(c1)OCCO2	i	i	i	i	i	nt	nt	nt
